Compound activity as filed in PubChem BioAssay.
The list is not random: actives were taken first. Their share in the collection is about 4.6%.
NALP3 yeast inh = NALP3 inflammasome inhibitors in reconstituted yeast, primary screen, luminescence, uHTS | AID 2825, 2010 | Yeast reconstituted NLRP3/ASC/caspase-1, beta-gal luminescence, 24 h | inhibition, % at 10 µM | 0.39% of 330,000 active;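 active = inhibition of 50% or more; inactive = inhibition below 50%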;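 also: plate controls were induced DMSO wells for no effect and uninduced yeast grown without galactose for full effect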
TIM10 inh = growth inhibitors of isogenic TIM10 control yeast, primary screen, counter-screen for tim10-1 yeast inhibitor project, luminescence, uHTS | S. cerevisiae TIM10 strain growth, BacTiter-Glo luminescence, 24 h | 1.4% of 330,000 active | inhibition, % at 10 µM;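 active = inhibition of 40% or more at the single tested concentration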;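 also: wild-type TIM10 isogenic control strain grown at permissive 25 °C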
tim23-1 inh = growth inhibitors of tim23-1 mutant yeast, primary screen, luminescence, uHTS. AID 463212, 2010. inhibition, % at 20 µM. S. cerevisiae tim23-1 growth, BacTiter-Glo luminescence, 24 h. 1.3% of 330,000 active;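 active = growth inhibition of the mutant yeast at or above 50%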;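 also: temperature-sensitive mutant grown at 25 °C; plate controls were DMSO-treated mutant yeast for no effect and medium wells lacking yeast for full effect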
tim10-1 inh = growth inhibitors of tim10-1 mutant yeast, primary screen, luminescence, uHTS; S. cerevisiae tim10-1 ts strain growth, BacTiter-Glo, 24 h; AID 463190, 2010; inhibition, % at 20 µM; 2.2% of 330,000 active;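 active = inhibition of at least 40%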;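 also: mutant grown at 25 °C; 0% = DMSO wells with yeast and 100% = wells holding no yeast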
SKKanGAS inh = S. pyogenes SKKanGAS growth inhibitors in kanamycin, primary screen, streptokinase expression inhibitor project, SKKanGAS strain, BacTiter-Glo luminescence | 6 h | inhibition, % at 7.5 µM | 1.3% of 300,000 active | AID 1662, 2009;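 active = mean replicate score, as percent of positive control median, at least 50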;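 also: strain carries kanamycin resistance gene driven by streptokinase promoter and grows in 40 µg/ml kanamycin; loss of luminescence reflects streptokinase promoter inhibition or plain growth inhibition; 0% = median of DMSO wells and 100% = positive control at its reference dose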
tim10-1 confirm = growth inhibitors of tim10-1 mutant yeast, confirmation, single concentration, luminescence, S. cerevisiae; shares compounds with tim10-1 inh; S. cerevisiae tim10-1 ts strain growth, BacTiter-Glo, 24 h; inhibition, % at 20 µM; 56% of 7,400 active; AID 463213, 2010;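 active = inhibition of yeast growth at or above a set limit in either of two repeat tests at 20 µM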;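 also: tim10-1 mutant grown at permissive 25 °C to find synthetic lethal compounds; 0% = DMSO yeast wells and 100% = medium wells without yeast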
TIM10 conf = growth inhibitors of wild-type TIM10 yeast, confirmation, counter-screen for tim10-1 synthetic lethality project, single concentration, luminescence, S. cerevisiae; AID 463215, 2010; shares compounds with TIM10 inh; 63% of 4,600 active; S. cerevisiae tim10 strain growth, BacTiter-Glo luminescence, 24 h; inhibition, % at 10 µM;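 active = inhibition of yeast growth at or above a set limit in either of two replicates at 10 µM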;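 also: this counterscreen used the strain with wild-type TIM10; 0% = yeast with DMSO and 100% = medium wells lacking yeast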
tim23-1 conf = tim23-1 mutant yeast growth inhibitors, confirmation, luminescence, single concentration. shares compounds with tim23-1 inh. S. cerevisiae tim23-1 growth, BacTiter-Glo luminescence, 24 h. inhibition, % at 20 µM. 83% of 4,400 active. AID 463218, 2010;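 active = inhibition above about 39% in either of two replicate wells at 20 µM, limit read from the data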;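 also: temperature-sensitive tim23-1 mutant grown at 25 °C; 0% = DMSO wells with yeast and 100% = medium wells without yeast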
Numbers without * were called inactive; ? = inconclusive; . = not tested or not shown.

SMILES	NALP3 yeast inh	TIM10 inh	tim23-1 inh	tim10-1 inh	SKKanGAS inh	tim10-1 confirm	TIM10 conf	tim23-1 conf
N/C(=N\OC(=O)c1ccc(=O)n(Cc2ccc(Cl)cc2)c1)c1ccccn1	-1	54*	53*	67*	8	60*	53*	48*
COc1cc(C(C)=O)ccc1Oc1ncccn1	11	-12	5	-15	6	.	.	.
COC(=O)c1cc(=O)n(-c2ccccc2)c(=Nc2ccccc2)s1	3	18	73*	51*	-2	43*	.	52*
O=C(N/N=C/c1cc(Br)c(Br)o1)c1ccc2c(c1)OCCO2	34	57*	53*	65*	5	53*	59*	80*
Cc1ccc(S(=O)(=O)N(C)C)cc1NC(=O)C(C)OC(=O)c1cc[n+]([O-])cc1 (centres undefined)	9	8	8	6	.	.	.	.
CN(C)S(=O)(=O)c1cccc(NC(=S)Nc2cc(Cl)cc(Cl)c2)c1	15	60*	52*	58*	6	36*	23	44*
O=c1[nH]c(/C=C/c2ccccc2Cl)nc2ccccc12	22	24	15	24	1	.	.	.
COC(=O)c1c(NC(=O)c2ccc([N+](=O)[O-])o2)sc2c1CCN(C(C)C)C2	16	94*	91*	91*	57*	91*	98*	92*
COC(=O)C1=C(C)N(c2cc(Cl)cc(Cl)c2)C(=O)C1	-6	33	53*	56*	5	54*	.	46*
O=C(OCn1ncc(Br)c(Br)c1=O)c1ccccc1Cl	-27	77*	73*	58*	6	50*	-9	23
COc1cccc(CC(=O)OCC(=O)NCC(=O)Nc2cccc(C)c2C)c1	10	9	-7	2	-6	.	.	.
Cc1ccc(S(=O)(=O)N2[C@@H](c3ccc(C(C)(C)C)cc3)C(C(=O)O)=CC[C@H]2c2ccc(C(C)C)cc2)cc1	18	15	49	30	.	.	.	.
O=C(Nc1cccc(C(F)(F)F)c1)N1CCN(C(=O)Nc2cccc(C(F)(F)F)c2)CC1	-1	7	-4	-3	-3	.	.	.
CC(C)=CCc1c(O)cc2c(=O)c3ccc(O)cc3oc2c1O	45	30	46	18	16	.	.	.
O=C(Nc1nnc(Cc2ccccc2)s1)c1cccs1	10	0	10	3	8	.	.	.
Cc1cc(=O)n2[nH]cc(-c3ccccc3)c2n1	7	-12	-2	-31	-1	.	.	.
COC(=O)CNC(c1ccccc1)c1cc(Br)ccc1NC(=O)CCN1CCOCC1 (centres undefined)	26	51*	34	51*	-8	42*	57*	.
CCOc1ccc(N2CC(C(=O)Nc3cccnc3)CC2=O)cc1 (centres undefined)	-8	-3	-1	-3	-4	.	.	.
O=C1C2C(c3ccccc3)CC=CC2[C@H](c2ccc(C(F)(F)F)cc2)N1Cc1ccccc1 (some centres undefined)	12	75*	65*	66*	25	52*	44*	66*
CCOc1cc(C2C(C#N)=C(N)OC(C)=C2C(C)=O)cc(Br)c1O (centres undefined)	21	-12	15	10	14	.	.	.
O=c1c2ccccc2oc2ccc(-c3ccc4[nH]ccc4c3)cc12	44	41*	62*	42*	18	39*	66*	74*
O=C(CSc1ccc(Cl)cc1)N/N=C/c1ccc([N+](=O)[O-])o1	8	33	55*	62*	?	37*	.	57*
COC(=O)c1cc(CNC(=O)c2ccc(S(=O)(=O)N(C)c3ccccc3)cc2)ccc1OC	-4	0	0	7	.	.	.	.
CC(C)CN(C(=O)CCNC(=O)c1ccc(Cl)cc1)C1CCS(=O)(=O)C1 (centres undefined)	12	-13	-16	-13	.	.	.	.
COc1ccc(S(=O)(=O)Cc2ccc(C(=O)NC3CCCCC3)o2)cc1	1	-7	0	10	0	.	.	.
SMILES	NALP3 yeast inh	TIM10 inh	tim23-1 inh	tim10-1 inh	SKKanGAS inh	tim10-1 confirm	TIM10 conf	tim23-1 conf
Cc1nnc(C)n1/N=C/c1cc(Br)cc(Br)c1O	15	63*	63*	56*	24	32*	0	85*
O=C1S/C(=C\c2ccc(Cl)cc2)C(=O)N1CCn1cnnn1	23	43*	37	43*	.	35*	18	.
O=c1oc2c(-c3cccc(F)c3)cc(O)cc2s1	20	-15	57*	52*	-13	48*	.	56*
N#C/C(C(=O)Nc1ccc(Cl)cc1)=C(/S)Nc1ccccc1	20	45*	17	69*	26	60*	56*	.
Nc1nc(-c2ccc(Br)s2)c(Br)s1	8	52*	47	54*	10	36*	-10	.
COc1ccc(C2CC(c3ccccc3)=NN2c2ccc(S(N)(=O)=O)cc2)cc1 (centres undefined)	14	33	25	20	?	.	.	.
Nc1cccc2c1C(=O)N(C(=O)/C=C/c1cccc(F)c1)C2=O	-11	50*	82*	69*	3	59*	40*	87*
Cc1ccsc1CN(C)C(=O)C(NC(=O)c1cccc(S(=O)(=O)N2CCOCC2)c1)C(C)C (centres undefined)	8	19	22	25	.	.	.	.
COC(=O)c1cc(S(=O)(=O)NCC2CCN(CCc3cccs3)CC2)c[nH]1	7	1	-8	2	-2	.	.	.
O=C(Nc1ccccc1)C1=C[C@@H](c2ccc(Br)cc2)C[C@@H](OCCCCO)O1	13	33	55*	43*	12	45*	.	54*
Cc1nc(Nc2ccccc2)sc1C(=O)c1ccccc1	15	27	32	15	-10	.	.	.
COc1cccc(N2CCN(C(=O)C3CCCN(c4ncnc5c4nc4n5CCCCC4)C3)CC2)c1 (centres undefined)	4	15	12	15	4	.	.	.
S=c1[nH]ncn1/N=C/c1cccc(Oc2ccccc2)c1	36	52*	56*	61*	6	46*	0	56*
O=C(ONC1=NCCCCC1)c1c(F)cccc1F	7	44*	53*	51*	-6	45*	33*	59*
C=CCC1(CC=C)CCCN1C(=O)c1cc(COc2cccc(OC)c2)on1	12	-3	16	13	0	.	.	.
Fc1ccc(Nc2nnc(C(F)(F)F)s2)cc1Cl	4	56*	77*	69*	28	84*	42*	85*
Cc1ccc(-c2nc3s/c(=C\c4ccco4)c(=O)n3n2)cc1	-1	9	32	8	-1	.	.	.
